From PubChem BioAssay
Hits are enriched below; roughly 21% of the tested compounds scored in any of these assays.
DT40 TDP1 CPT: growth inhibition of DT40 Tdp1-/-;hTDP1 cells with camptothecin (screen for TDP1 inhibitors); chicken DT40 Tdp1-/-;hTDP1 cells + 20 nM CPT, ATP luminescence, 48 h; Potency, µM (titrated, usually from 46.2 µM), for the others: at the top dose activity change, negative = growth inhibition, actives largely listed as inhibitors; 420,000 compounds, 12% hits; AID 686979; note: potency is the fitted concentration of half-maximal effect; % is set by controls: 0 for no effect and ±100 for the full control effect; nearly all actives have a fitted effect of over 55% in size
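Cell growth measured by CellTiter-Glo luminescence after a minimum 48 h, 37 C compound exposure with 20 nM CPT in Tdp1-knockout DT40 cells stably expressing hTDP1, seeded 400/well; qHTS titration format.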
IL1B secr inh: inflammasome signaling inhibition, IL-1 beta readout; THP-1 LPS/ATP IL-1B secretion, AlphaLISA, 16 h; hits give low values; activity change, % at 57.5 µM; 360,000 compounds, 4.7% hits; AID 743279; in the data active = activity change below about -50%; inconclusive = mostly about -30% to -49%; note: % is set by controls: 0 for no effect and ±100 for the full control effect
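Secreted IL-1B measured by AlphaLISA bead assay after 16 h compound exposure of THP-1 cells; compounds (final up to 57.5 uM) added 1 h before LPS (250 ng/mL) and ATP (1.25 mM) stimulation; lower signal means less secretion.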
D3 antag: D3 dopamine receptor (human) antagonism; P35462; D3R cells, DiscoveRx beta-arrestin luminescence, antagonist mode; hits give low values; max response, negative = inhibition, %; 360,000 compounds, 2.5% hits; in the data active = max response below about -50%; inconclusive = no clear call, values can overlap the other calls; note: % is set by controls: 0 for no effect and ±100 for the full control effect
Target sequence (P35462 whole entry, looked up): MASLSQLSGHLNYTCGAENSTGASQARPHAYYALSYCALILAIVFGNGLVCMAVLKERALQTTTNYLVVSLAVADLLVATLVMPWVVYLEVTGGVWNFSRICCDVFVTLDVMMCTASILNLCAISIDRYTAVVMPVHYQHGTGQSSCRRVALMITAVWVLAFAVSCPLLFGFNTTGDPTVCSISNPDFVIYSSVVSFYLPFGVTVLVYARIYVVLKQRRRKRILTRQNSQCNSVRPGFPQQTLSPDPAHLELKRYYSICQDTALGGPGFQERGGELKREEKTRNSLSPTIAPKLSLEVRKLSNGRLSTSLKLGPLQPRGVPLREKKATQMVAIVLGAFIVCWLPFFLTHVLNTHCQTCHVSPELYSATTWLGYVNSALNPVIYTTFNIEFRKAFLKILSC
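Cells expressing the human receptor were seeded at 1500 cells/well, incubated overnight at 37 degrees C in 5% CO2, then exposed to library compounds with dopamine controls for 90 minutes at 37 degrees C before luminescent detection.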
DRD3 agonist: activates the human D3 dopamine receptor. max activation, %. AID 652048. P35462. D3R DiscoveRx beta-arrestin cells, luminescence, 90 min. 410,000 compounds, 0.58% hits; in the data active = max activation above about 30%; note: 0% is about no effect
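Agonist mode: compounds and dopamine controls were applied to plated cells for 90 min at 37 degrees C after an overnight attachment at 1500 cells/well. Luminescent read-out followed 30 - 60 minutes at room temperature with DiscoveRx detection reagent.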
ClpP mod: qHTS Assay for Activators of ClpP | purified B. subtilis ClpP, FRET peptide cleavage, 20 min | 340,000 compounds, 1.9% hits | Potency, µM (top dose mostly 57.5 µM), for the others: top-dose activity change, negative = active | ATP-dependent Clp protease proteolytic subunit (Bacillus subtilis (strain 168)), P80244; active = well fitted falling curve with a large enough effect; inconclusive = small, poorly fitted or top-dose-only effect; inactive = no such curve, though single readings can be large or run the other way; note: potency is the fitted concentration of half-maximal effect; the source files actives as falling curves though it sought activators and does not explain the sign; nearly all actives have a fitted effect of over 65% in size
Target sequence (P80244 whole entry, looked up): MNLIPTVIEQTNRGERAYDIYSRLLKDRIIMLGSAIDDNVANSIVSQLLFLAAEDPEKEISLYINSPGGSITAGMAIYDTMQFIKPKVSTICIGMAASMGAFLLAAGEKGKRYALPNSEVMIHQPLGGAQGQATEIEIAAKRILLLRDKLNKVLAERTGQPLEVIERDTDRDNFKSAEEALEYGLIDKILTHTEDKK
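Buffer: 100 mM Tris/HCl pH8, 100 mM KCl, 0.05% low protease BSA, 2.5% glycerol, 0.01% Tween-20. ClpP 10 microg/mL final; 20 min RT; delta FRET normalized to ADEP and DMSO controls.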
TDP1 cell noCPT: qHTS for Inhibitors of human tyrosyl-DNA phosphodiesterase 1 (TDP1): qHTS in cells in absence of CPT | DT40 Tdp1-/- hTDP1 cells, no CPT, ATP luminescence, 48 h | Potency, µM (titrated, usually from 46.2 µM), for inactives: top-dose activity change, negative = growth inhibition, most hits filed as inhibitors | 420,000 compounds, 15% hits; note: potency is the fitted concentration of half-maximal effect; % is set by controls: 0 for no effect and ±100 for the full control effect; nearly all actives have a fitted effect of over 55% in size
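Luminescent ATP content (CellTiter-Glo) served as the growth readout. Knockout chicken DT40 cells expressing human TDP1 were exposed to compounds without camptothecin for a minimum 48 hr at 37 °C.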
The depositor's hits bear a star; ? = inconclusive; . = no result given. Unless noted, calls come from the whole dose curve; as a rule, active = well fitted inhibition curve with a large enough effect; inconclusive = small, poorly fitted or top-dose-only effect; inactive = flat fitted curve, though single readings scatter.

SMILES	DT40 TDP1 CPT	IL1B secr inh	D3 antag	DRD3 agonist	ClpP mod	TDP1 cell noCPT
Cc1cc(C)c2sc(N(CCCN(C)C)C(=O)c3ccc(Br)s3)nc2c1	?	.	-20	-7	-15%	15µM*
COc1cc(NC(=O)c2nn(C)c3c2CS(=O)(=O)c2ccccc2-3)cc(OC)c1	?	0	32	0	-24%	16µM*
Cc1ccc(Nc2nc(NCc3ccco3)c3ccccc3n2)cc1	2.6µM*	-109*	0	-10	.	2.6µM*
COc1ccc(CC(=O)NNC(=O)c2cc(Cl)ccc2OC)cc1	3%	-5	2	5	28µM*	-11%
COc1cccc(CNc2ncnc3c2nnn3C)c1	?	.	.	-2	-2%	?
CCn1c(NCc2cc(Cl)ccc2O)nc2ccccc21	?	-30	0	-4	-4%	?
O=S1(=O)CC(N2CCN(Cc3ccccc3F)CC2)CN1Cc1cn(Cc2ccc(C(F)(F)F)cc2)nn1 (configuration not stated)	13µM*	-21	-6	-6	2%	9.2µM*
CCN1CCN(CCNC(=O)c2ccc3c(c2)N(Cc2cccc(Cl)c2)C(=O)c2ccccc2S3=O)CC1 (configuration not stated)	-17%	-55*	-15	-10	-1%	-3%
CCC1COCCS(=O)(=O)N1Cc1ccccc1F (configuration not stated)	-22%	9	-17	-6	1%	-4%
CCCN1C2=NCCCN2c2ccccc21	2%	22	14	15	0%	-6%
COc1c(OC)c2occc2c2oc(=O)ccc12	-27%	.	.	.	.	-12%
COc1ccc(NC(=O)Nc2ccc3c(c2)C(=O)N([C@@H](C)CO)C[C@@H](C)[C@@H](CN(C)S(=O)(=O)c2cn(C)cn2)O3)cc1	14%	14	0	-4	-5%	4%
Cc1oc2ncn(CC(C)C)c(=O)c2c1C(=O)NCCc1ccc(Cl)cc1	?	.	.	5	1%	15µM*
Cc1c(Cl)cccc1NC(=S)NCCc1ccccn1	8%	.	-5	4	.	-5%
CCOC(=O)/C(C#N)=C1\Nc2ccccc2N=C1N(CC(C)C)CC(C)C	?	-59*	?	-17	-2%	18µM*
Nc1cc(C(F)(F)F)ccc1Nc1ccccc1	6%	14	-15	1	-23%	?
O=C(NC1CCCC1)c1cc(COc2ccc3ncccc3c2)on1	3.7µM*	-6	20	3	-9%	2.1µM*
CC[N+](CC)(CCNC(=O)C(=O)NCC[N+](CC)(CC)Cc1ccccc1Cl)Cc1ccccc1Cl	-9%	.	.	3	.	10%
Cc1cc(C)c(C)c(S(=O)(=O)N2CCN(C(=O)c3ccncc3)CC2)c1C	?	1	17	-2	0%	7%
COc1cc(NS(=O)(=O)c2ccc3[nH]c4c(c3c2)CCCC4)cc(OC)c1OC	0.92µM*	.	.	-15	-2%	0.58µM*
COc1ccc(CCN(C)C(=O)COc2cccc(-n3cnnn3)c2)cc1OC	11%	46	1	-1	.	-3%
Cc1ccc([C@@H]2CC=C(C(=O)O)[C@H](c3ccc(Cl)cc3)N2S(=O)(=O)c2ccccc2C)cc1	-16%	40	-61*	-44	-2%	-10%
CCCOc1ccc(-c2c(C(=O)N/N=C/C3CCCCC3)nnn2-c2nonc2N)cc1	26µM*	8	-4	0	-1%	12µM*
O=C(NCCN1CCC(n2c(=O)[nH]c3ccccc32)CC1)c1ccc(Cl)cc1Cl	?	0	-92*	-15	0%	?
N#Cc1c(-c2cccc(Br)c2)cc(-c2cccnc2)nc1N	?	-7	19	2	32µM*	?
SMILES	DT40 TDP1 CPT	IL1B secr inh	D3 antag	DRD3 agonist	ClpP mod	TDP1 cell noCPT
COc1ccccc1CC(=O)Nc1ccc(Cl)cc1C(=O)O	21%	36	2	-1	.	-11%
CCOCCCN(C(=O)Cn1nnc(-c2ccc(OC)c(OC)c2)n1)C(C(=O)NCC1CCCO1)c1ccc(F)cc1 (configuration not stated)	?	-29	8	9	.	?
Fc1ccccc1-c1ccc(/C=N/Nc2nc3ccccc3[nH]2)o1	?	0	48	1	-29%	?
CCOc1ccc2nc(SCC3CC3(Cl)Cl)[nH]c2c1 (configuration not stated)	?	-62*	18	6	1%	18µM*
CN(Cc1ccccc1)C(=O)c1cccc(NC(=O)Cc2ccc(NC(=O)C3CCN(C(=O)c4ccccc4)CC3)cc2)c1	-22%	19	0	11	0%	-28%
CCc1nc2ccccc2c(C(=O)NCc2ccccc2)c1C	-8%	6	-3	-4	0%	-1%
C=CCCC(=O)N1CCC(n2nccc2NC(=O)c2ccccc2C)CC1	-8%	6	-20	-1	1%	-1%
CC(C)(C)NC(=O)CN(Cc1ccccc1)S(=O)(=O)c1ccccc1	-3%	-74*	-23	1	-2%	-8%
COc1ccc(NS(=O)(=O)c2cccc(NC(=O)NC3CCCCC3)c2)cc1	?	-69*	-22	-13	-3%	23µM*
COc1ccccc1CNC(=O)CCC1N=C2c3ccccc3N=C(SCC(=O)Nc3ccc(N(C)C)cc3)N2C1=O (configuration not stated)	?	.	.	-6	2%	21µM*
CCOc1ccccc1NC(=O)CN(c1cc(C)cc(C)c1)S(=O)(=O)c1c(C)noc1C	-3%	2	0	-8	0%	-20%
O=C(NCCCc1nc2ccccc2n1Cc1ccccc1F)c1ccco1	?	.	.	6	-2%	?
N#CCCn1cc(CNC2CCC(O)CC2)c2ccccc21 (configuration not stated)	7%	21	-4	3	.	-10%
